# Inconclusive results are not listed. Unmarked numbers belong to inactive results. Active and inactive are the calls of the source. Calls come from the whole dose curve; as a rule, active = well fitted cell-killing curve with a large enough effect in the repeat runs; inconclusive = weak or mixed curves, or effect the other way; inactive = no such curve, though single readings can be large or run the other way.
# Experiment: qHTS assay to identify small molecule antagonists of the glucocorticoid receptor (GR) signaling pathway - cell viability counter screen (AID 720693); note: nearly all actives have a fitted effect of over 55% in size
# Settings: GR-bla HeLa viability, CellTiter-Glo luminescence, 18 h, with 5 nM dexamethasone present; series mostly up to 58.5 µM; viability change, negative = cytotoxic: at the top concentration
# % is set by controls: 0 for no effect and ±100 for the full control effect.
Compound,"viability change, negative = cytotoxic",outcome
CC(=O)c1ccccc1O,1.69%,–
Cc1[nH]c(=O)c(C#N)cc1-c1ccc2nccn2c1,-1.22%,–
CC(=O)CC(C)C,-0.403%,–
CC(C)CCCC(C)N (stereo unspecified),26.4%,–
N=C(N)c1ccccc1,6.3%,–
NCCc1cnc[nH]1,-7.37%,–
COc1c(N2C[C@@H]3CCCN[C@@H]3C2)c(F)cc2c(=O)c(C(=O)O)cn(C3CC3)c12,–,inactive
CCO/C([O-])=N/c1c[n+](N2CCOCC2)no1,-4.99% [at 27 µM],–
O=C1CC2CC1C1CCCC21 (stereo unspecified),1.97%,–
NS(=O)(=O)c1cc(C(=O)O)cc(N2CCCC2)c1Oc1ccccc1,0.575% [at 27 µM],–
Brc1c(NC2=NCCN2)ccc2nccnc12,-2.58%,–
CCn1ccnc1CC1COc2ccccc2O1 (stereo unspecified),2.53%,–
C=C[Si](OC(=C)C)(OC(=C)C)OC(=C)C,-0.788%,–
CCCCCCCCS(=O)(=O)Cl,2.12% [at 78.9 µM],–
CCOC(=O)[C@H](CCc1ccccc1)N[C@@H](C)C(=O)N1[C@H](C(=O)O)C[C@@H]2CCC[C@@H]21,-8.84%,–
C=C(C)CS(=O)(=O)O,3.96%,–
CCN(CC)CCOCCOC(=O)C1(c2ccccc2)CCCC1,-5.42%,–
O=C[C@H](O)[C@@H](O)[C@H](O)[C@H](O)CO,–,inactive
Nc1nc2c(ncn2COC(CO)CO)c(=O)[nH]1,19.1% [at 27 µM],–
C1CN(CCOCCN2CCOCC2)CCO1,6.55%,–
CN1CC(=O)NC1=N,-15.5%,–
CN(C)CCCN1c2ccccc2CCc2ccc(Cl)cc21,9.28%,–
CCOc1ccc(C(=O)OCCN(CC)CC)cc1,9.02%,–
Cc1cccn2c(=O)c(-c3nnn[nH]3)cnc12,3.87%,–
C1OCOCO1,4.92% [at 78.9 µM],–
NC(=O)c1cn(Cc2c(F)cccc2F)nn1,6.99%,–

# Reference: PubChem BioAssay (Tox21)
